Bioassay records deposited in PubChem BioAssay by The Scripps Research Institute Molecular Screening Center.
ADAM17 inh: ADAM17 inhibition, QFRET primary screen. P78536. AID 720648. recombinant ADAM17, EDANS/DABCYL FRET peptide cleavage. inhibition, % at 6.95 µM. 370,000 compounds, 0.83% hits;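 active = inhibition above the mean of compounds lying between control limits plus 3 SD, set per campaign, cut at about 8.5% in these data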;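 note: 0% = DMSO-only wells as the low control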
ADAM10 inh: ADAM10 inhibition, QFRET primary screen. O14672. recombinant ADAM10, EDANS/DABCYL FRET peptide cleavage, 3 h. inhibition, % at 7 µM. 370,000 compounds, 0.62% hits. AID 720582;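 active = inhibition above a per-campaign cutoff equal to the mean of compounds falling between control-based bounds plus 3 SD, cut at about 20% in these data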;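 note: 0% = DMSO wells while the 100% control is not disclosed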
proKLK7 act: activates the human kallikrein-7 zymogen; P49862; 370,000 compounds, 0.9% hits; purified proKLK7, EDANS-DABCYL substrate fluorescence; 100% is mature enzyme control, 0% vehicle; activation, % at 7 µM; AID 652039;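 active = activation above the mean of all tested compounds plus 3 SD, computed per campaign excluding outliers beyond control limits, cut at about 13% in these data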
Target sequence (P49862 whole entry, looked up): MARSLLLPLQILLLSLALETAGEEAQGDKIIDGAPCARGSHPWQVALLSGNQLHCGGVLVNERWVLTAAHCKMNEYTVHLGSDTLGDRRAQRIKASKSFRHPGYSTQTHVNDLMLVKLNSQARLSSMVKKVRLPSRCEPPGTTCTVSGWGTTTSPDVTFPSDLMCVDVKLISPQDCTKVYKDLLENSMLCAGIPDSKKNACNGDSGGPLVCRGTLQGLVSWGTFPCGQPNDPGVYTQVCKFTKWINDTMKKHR
sPLA2-III inh: Blocks human group III sPLA2 activity | inhibition, % at 12.2 µM | QFRET BODIPY PC-A2 liposome hydrolysis, fluorescence | 370,000 compounds, 0.56% hits;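 active = inhibition above mean plus 3 SD of compounds lying within the high and low control bounds, cut at about 19% in these data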;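 note: 0% = median of test compound wells and 100% = no enzyme DMSO wells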
PLC-gamma1 inh: inhibitors of human phospholipase C gamma1 | purified PLC-gamma1, fluorogenic substrate, fluorescence | inhibition, % at 12.2 µM | P19174 | 370,000 compounds, 0.84% hits; in the data active = inhibition above about 9.5%
PLC-beta3 inh: inhibitors of human phospholipase C beta3; Q01970; Purified PLC-beta3, fluorogenic substrate, fluorescence; inhibition, % at 12.2 µM; 370,000 compounds, 0.18% hits; in the data active = inhibition above about 11%;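 note: 0% = median of compound wells on plate and 100% = full blocker control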
proKLK7 act conf: proKLK7 activation, confirmation | activation, % at 7 µM | 3,200 compounds, 68% hits | purified proKLK7, EDANS-DABCYL substrate fluorescence; scaled: vehicle 0, mature enzyme 100 | shares compounds with proKLK7 act | AID 686949;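 active = activation, as change over the incubation, above the mean of all tested compounds plus 3 SD, cut at about 13% in these data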
EDANS interfere: counter-screen for kallikrein-7 activators: EDANS-DABCYL optical interference. shares compounds with proKLK7 act. EDANS-DABCYL substrate fluorescence interference, no enzyme, 4 h; solvent 0%, active enzyme control 100%. activation, % at 7 µM. 3,200 compounds, 80% hits;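 active = activation above the all-compound mean plus 3 SD, ignoring values outside control-based bounds, cut at about 4.8% in these data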;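 note: value is the 4 h activation minus the activation read at time zero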
ADAM10 confirm: confirmation of inhibitors of human ADAM10. inhibition, % at 6.95 µM. ADAM10 QFRET peptide cleavage, EDANS fluorescence. 2,100 compounds, 1% hits. shares compounds with ADAM10 inh;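 active = inhibition above about 20% chosen separately for each screening run, limit read from the data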;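 note: 0% = DMSO wells and 100% = marimastat wells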
ADAM17 ctr: counter-screen for ADAM10 exosite inhibitors: inhibitors of human ADAM17; inhibition, % at 6.95 µM; shares compounds with ADAM10 inh; ADAM17 QFRET peptide cleavage, EDANS fluorescence; 2,100 compounds, 0.5% hits;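 active = mean triplicate inhibition above the solvent-only control wells' mean plus 3 SD, cut at about 12% in these data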;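 note: 0% = DMSO wells and 100% = marimastat wells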
hGIII sPLA2 conf: human GIII-sPLA2 inhibition, confirmation; shares compounds with sPLA2-III inh; recombinant hGIII-sPLA2, BODIPY PC-A2 QFRET fluorescence; inhibition, % at 12.2 µM; 2,000 compounds, 34% hits; AID 743280;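 active = mean inhibition across triplicates above the hit cutoff set in the earlier primary screen, cut at about 19% in these data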;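 note: 0% = enzyme with DMSO and 100% = DMSO wells lacking enzyme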
BODIPY interf: 535nm fluorescence interference, HGIII-sPLA2 counter-screen; shares compounds with sPLA2-III inh; BODIPY FL product fluorescence interference, QFRET; inhibition, % at 12.2 µM; 2,000 compounds, 8.5% hits; AID 743282;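 active = average inhibition above the solvent-only control mean plus 3 SD, cut at about 6% in these data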;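 note: 0% = DMSO with substrate plus product and 100% = DMSO with substrate alone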
BODIPY interf DR: interferes with 535nm fluorescence in dose response counter-screen. IC50, µM. BODIPY FL product fluorescence interference, cell-free. shares compounds with sPLA2-III inh. 240 tested, under 10 active;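 active = IC50 at or below 10 µM; inactive = IC50 above 10 µM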
Numbers without * were called inactive; i = inactive; · = not tested or not shown. Compounds with a hit are over-represented: about 3.4% of the library has one in this group of screens.

SMILES	ADAM17 inh	ADAM10 inh	proKLK7 act	sPLA2-III inh	PLC-gamma1 inh	PLC-beta3 inh	proKLK7 act conf	EDANS interfere	others
COc1ccc(-n2c(=S)[nH]c3cc(C(=O)NCc4ccc(F)cc4)ccc3c2=O)c(OC)c1	6	23*	0	7	1	-4	·	·	ADAM10 confirm=1;ADAM17 ctr=1
COC(=O)c1cc2c(c3c4cc(F)ccc4n(S(=O)(=O)c4ccc(C)cc4)c13)C(=O)N(Cc1ccc(C(F)(F)F)cc1)C2	-2	-4	1	-1	-2	0	·	·
Cc1ccccc1-n1c(Cn2c(=O)sc3ccccc32)nnc1SC(C)C	-1	78*	0	5	0	1	·	·	ADAM10 confirm=-1;ADAM17 ctr=0
Cc1ccc2c(CN3CCC(C)CC3)cc(=O)oc2c1C	1	-5	0	2	1	-14	·	·
O=C(CN1CCCC1)NC12CC3CC(CC(C3)C1)C2	0	1	0	-5	1	1	·	·
COc1ccc(OC)c(/C=N/NC(=O)c2ccc(=O)[nH]n2)c1	-3	-9	16*	-11	-6	-16	17*	20*
C=CCNC(=S)NNC(=O)c1cc(O)ccc1O	-13	-24	-25	19	-28	-39	·	·
Cc1cc(C(=O)OCC(=O)Nc2c(Cl)cccc2Cl)c(C)o1	2	16	0	-3	2	1	·	·
CCCCc1cc(=O)oc2c3c(cc(OCC(=O)N4CCC[C@H]4C(=O)O)c12)OC(C)(C)CC3	i	i	53*	-5	i	i	57*	62*
NS(=O)(=O)c1ccc(NC(=O)c2cccc(N3C(=O)c4ccccc4C3=O)c2)cc1	-3	-2	0	3	-10	-16	·	·
CCOC(=O)N1CCN(C(=O)c2ccc3c(c2)N(Cc2ccc(F)cc2)CCS3)CC1	-106	-439	9	-3	i	i	·	·
Cc1cc(C)c2nc(NNC(=O)c3cc(-c4cccs4)nc4ccccc34)sc2c1	-67	-297	13*	37*	-72	-94	10	12*	hGIII sPLA2 conf=34*;BODIPY interf=0;BODIPY interf DR=>122
COC(=O)C1=NN(c2cccc(C)c2)C2C(=O)N(c3ccccc3OC)C(=O)C12 (stereo not drawn)	-4	-12	15*	20*	-334	-335	-52	-47	hGIII sPLA2 conf=-2;BODIPY interf=-2
CC(C)CNc1cccc2c1S(=O)(=O)N(Cc1ccc(F)cc1)[C@@H](C)[C@H](c1ccccc1)O2	1	-2	1	5	4	5	·	·
Nc1cc(OC(=O)c2ccco2)nn1S(=O)(=O)c1ccc(F)cc1	1	60*	0	3	1	1	·	·	ADAM10 confirm=0;ADAM17 ctr=0
CC1(C)CC(=O)C(C=Nc2cccnc2)=C(O)C1	-7	-10	0	1	-1	-1	·	·
CC(=O)c1cc2c(s1)-c1cc(F)ccc1OC2	-355	i	71*	-1	i	i	69*	74*
Nc1ccc2nc(-c3ccc(N)c(Cl)c3)[nH]c2c1	i	i	77*	21*	i	i	68*	72*	hGIII sPLA2 conf=9;BODIPY interf=0
CC(C)Cn1c(-c2cccs2)nc2ccccc21	-41	-126	0	2	-18	-18	·	·
COC(=O)c1cc(Cl)ccc1NCC(N)c1ccccc1 (stereo not drawn)	i	i	18*	20*	-381	-486	-41	-40	hGIII sPLA2 conf=9;BODIPY interf=-15
FC(F)(F)c1cc(CCN2CCNC[C@@H]2CC2CCCCC2)cc(C(F)(F)F)c1	1	-1	0	18	7	6	·	·
CCOc1ccc(/C=N/NC(=O)C2CCCC2)c(OCC)c1	3	-2	1	8	3	-2	·	·
COc1ccc(-c2nn(-c3ccccc3)cc2CNC(=O)c2cccc([N+](=O)[O-])c2)cc1	8	21*	0	-11	6	5	·	·	ADAM10 confirm=4;ADAM17 ctr=1
Cc1ccc2c(c1)c1c(n2CC(O)Cn2c(C)nc3ccccc32)C(=O)CCC1 (stereo not drawn)	-41	-166	-8	0	-189	-224	·	·
S=C(NCCc1ccccc1)N1CCCC1	1	4	0	2	2	-6	·	·
SMILES	ADAM17 inh	ADAM10 inh	proKLK7 act	sPLA2-III inh	PLC-gamma1 inh	PLC-beta3 inh	proKLK7 act conf	EDANS interfere	others
COc1ccc2c(CN3CCCC3)cc(=O)oc2c1	-142	i	3	-4	-126	-182	·	·
CNc1ccccc1C(=O)OCC(=O)N(CCOC)c1c(N)n(CC(C)C)c(=O)[nH]c1=O	-411	i	20*	20*	i	i	18*	16*	hGIII sPLA2 conf=11;BODIPY interf=-8
Cc1ccc(NC(=O)c2ccc(-n3cccn3)c([N+](=O)[O-])c2)cc1	3	4	1	-2	-3	0	·	·
CCC1(O)C(=O)OCc2c1cc1n(c2=O)Cc2cc3cc(O)ccc3nc2-1 (stereo not drawn)	-219	i	64*	-44	i	i	74*	77*
CCCSc1ncc(Cl)c(C(=O)Nc2ccc(S(=O)(=O)N3CC(C)OC(C)C3)cc2)n1 (stereo not drawn)	7	20*	67*	-16	0	-2	-145	-145	ADAM10 confirm=10;ADAM17 ctr=4
O=C(CN(C(=O)c1csnn1)c1ccccc1C(F)(F)F)NCc1ccccc1	0	-6	0	4	1	2	·	·
CC[C@]12c3[nH]c4cc(-c5ccco5)ccc4c3CCN1C(=O)[C@@H](CC(=O)NCCCOC)C[C@@H]2C(=O)N1CCN(C(=O)c2ccco2)CC1	-202	i	137*	-9	i	i	103*	124*
